D1 antag: human D1 dopamine receptor antagonism; AID 504652; activity change, negative = inhibition, % at 10 µM; P21728; 360,000 tested, 3.2% active; HEK293 TREx D1 cells, calcium flux, dopamine EC80; hits give low values; in the data active means activity change below about -30%
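Using tetracycline-induced force-coupled D1 Hek293 cells and a calcium dye, signals were followed for 180 s after compound, then for 180 s after EC80 dopamine, to detect inhibitors.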
TRPV1 potentiator: potentiators of human vanilloid receptor 1 (TRPV1); 320,000 tested, 0.02% active; potentiation, % at 8.33 µM; Q8NER1; AID 540277; TRPV1-expressing cells, Fluo-8 calcium influx, capsaicin EC20 potentiation; in the data active means potentiation above about 80%; inconclusive means between about 30% and that limit
Target sequence (Q8NER1 whole entry, looked up): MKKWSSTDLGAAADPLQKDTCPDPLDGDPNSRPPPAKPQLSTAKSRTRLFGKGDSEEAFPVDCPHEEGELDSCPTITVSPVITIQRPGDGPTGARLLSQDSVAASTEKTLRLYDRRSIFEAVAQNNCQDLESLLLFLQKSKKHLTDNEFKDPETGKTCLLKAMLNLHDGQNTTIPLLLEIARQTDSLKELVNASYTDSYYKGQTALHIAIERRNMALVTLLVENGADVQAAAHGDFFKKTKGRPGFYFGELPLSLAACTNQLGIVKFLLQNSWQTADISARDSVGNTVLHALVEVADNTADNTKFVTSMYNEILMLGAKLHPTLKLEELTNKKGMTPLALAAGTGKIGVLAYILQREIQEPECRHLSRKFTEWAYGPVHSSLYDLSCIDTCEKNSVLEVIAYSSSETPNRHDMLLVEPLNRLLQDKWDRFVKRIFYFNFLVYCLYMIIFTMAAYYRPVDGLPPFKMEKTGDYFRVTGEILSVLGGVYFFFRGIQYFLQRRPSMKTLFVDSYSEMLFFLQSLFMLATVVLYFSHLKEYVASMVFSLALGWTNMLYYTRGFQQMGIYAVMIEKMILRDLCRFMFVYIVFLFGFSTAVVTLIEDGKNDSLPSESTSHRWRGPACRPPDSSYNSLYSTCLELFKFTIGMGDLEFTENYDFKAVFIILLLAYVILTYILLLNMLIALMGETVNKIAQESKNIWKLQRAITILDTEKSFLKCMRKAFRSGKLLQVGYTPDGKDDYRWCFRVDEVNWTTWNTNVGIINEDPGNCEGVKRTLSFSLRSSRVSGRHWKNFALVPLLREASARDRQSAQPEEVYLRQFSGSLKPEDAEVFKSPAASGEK
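Cells expressing TRPV1 were dye-loaded with Fluo-8 and read kinetically: 10 s baseline, 3 min after compound (agonist portion), then 2 min after EC20 capsaicin (allosteric enhancer portion). Calcium-bound dye fluorescence at 480/520 nm.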
TRPV1 agonist: agonists of human vanilloid receptor 1 (TRPV1). TRPV1-expressing cells, Fluo-8 calcium influx, agonist mode. activation, % at 8.33 µM. 320,000 tested, 0.19% active; in the data active means activation above about 80%; inconclusive means between about 30% and that limit
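TRPV1-expressing cells were cultured overnight at 35.5C and loaded with Fluo-8 calcium dye for 40 to 90 min at room temperature. After a 10 s baseline, compound was added and calcium influx was read kinetically for 3 min (ex 480/em 520 nm).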
D1 ag: human D1 receptor agonism. AID 504660. HEK293 T-REx D1 cells, calcium flux, agonist mode. 360,000 tested, 1% active. activation, % at 2 µM. P21728; in the data active means activation above about 30%
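Inducible HEK293 T-REx D1 cells, force-coupled to calcium signalling, were plated at 4000 cells/well with tetracycline and held overnight at 30 C. After no-wash calcium dye loading, compound-evoked calcium rise over 180 s flagged agonists.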
D1 potentiator: human D1 dopamine receptor positive modulation. AID 504651. HEK293 TREx D1 cells, calcium flux, dopamine EC20 potentiation. P21728. potentiation, % at 10 µM. 360,000 tested, 0.036% active; in the data active means potentiation above about 30%
Each line names hits and unclear results; the compound was inactive in the other large screens; ! = not active in a repeat. Sampled rows, rich in hits. Any-hit rate of the full collection: about 4.2%.

CCOC(=O)c1cc(C#N)c(NCc2ccccc2)nc1C	D1 antag -43
O=C(Cn1nnc(-c2ccc(Cl)cc2)n1)NC1CC2CCC1C2 (stereo not given)	D1 antag -34
O=C(NCc1ccc(Cl)cc1)c1ccc2c(Cl)c3c(nc2c1)CCCC3	none (no result: TRPV1 potentiator, TRPV1 agonist)
O=[S+]([O-])(c1ccc2nsnc2c1)N1CCN([S+](=O)([O-])c2c(F)cccc2F)CC1	none (no result: TRPV1 potentiator, TRPV1 agonist)
CC(C)n1cc(/C=C2\NC(=O)N(c3cccc(Cl)c3)C2=O)c2ccccc21	D1 antag -68
Cc1cc(/C=C(\C#N)C(=O)NCC2CCCO2)c(C)n1-c1ccc(Cl)cc1 (stereo not given)	D1 antag -35.0, TRPV1 agonist inconclusive
CN(Cc1ccccc1)C(=O)CN1C(=O)NC2(CCCC2)C1=O	none
Cc1ccc2nc(N3CCN(c4ccccc4)CC3)c3nnnn3c2c1	none (no result: TRPV1 potentiator, TRPV1 agonist)
COCC1CCN(C(=O)c2cc(COc3cccc4cnccc34)on2)CC1	none
CCC(C(=O)Nc1ccccc1C(=O)OC)n1nc(C)c2c(C)n(-c3ccc(C)cc3)nc2c1=O (stereo not given)	none (no result: TRPV1 potentiator, TRPV1 agonist)
COc1ccccc1CNC(=O)c1cnc2sc(N3CCCCC3)nn2c1=O	none (no result: TRPV1 potentiator, TRPV1 agonist)
Cc1ccc2c(c1)-c1c(c(C(=O)N3CCN(c4cc(C)ccc4C)CC3)nn1C)CS2	none (no result: TRPV1 potentiator, TRPV1 agonist)
O=C(CCCN1C(=O)/C(=C/c2ccccc2)SC1=S)NCCCn1ccnc1	D1 antag -30
CC(=O)N1CCCc2cc(S(=O)(=O)NCCC3=CCCCC3)ccc21	D1 antag -30
O=c1oc2ccccc2cc1-c1cn2cc(Cc3ccc(F)cc3)sc2n1	none (no result: TRPV1 potentiator, TRPV1 agonist)
COc1ccc(C(=O)Nc2nnc(CC(=O)N/N=C/c3ccc(O)cc3O)s2)cc1	TRPV1 agonist inconclusive, D1 ag 46
CCOC(=O)c1cc(-c2ccccc2)n(CCCC(=O)Nc2cccc(C)c2C)c1C	none (no result: TRPV1 potentiator, TRPV1 agonist)
Cn1c(=O)c2nc(SCC(=O)Nc3cc(Cl)cc(Cl)c3)n(C)c2n(C)c1=O	none (no result: D1 antag, TRPV1 potentiator, TRPV1 agonist)
C/C=C/C(=O)Nc1cccc(C2=NOC3(C2)C[C@H](C(N)=O)N(C(=O)/C=C/C)C3)c1 (stereo not given in full)	D1 antag -41.8
Cc1ccc(NC(=O)c2oc3ccccc3c2NC(=O)Cc2ccccc2)cc1	none (no result: TRPV1 potentiator, TRPV1 agonist)
O=c1c2ccccc2n(Cc2cccc(Cl)c2)c(=O)n1CCc1ccccc1	none (no result: TRPV1 potentiator, TRPV1 agonist)
Cc1ccc(Oc2ccc(C(=O)NCc3ccncc3)cc2)cc1	TRPV1 agonist inconclusive
CCc1ccccc1NC(=O)Nc1cccs1	none
NS(=O)(=O)c1ccc(CCNC(=O)CCCNC(=O)c2ccc(Cl)cc2)cc1	D1 antag -33
COc1ccc(-c2cc(C(F)(F)F)nc(SCC(=O)Nc3ccc(C(C)=O)cc3)n2)cc1	D1 antag -44 (no result: TRPV1 potentiator, TRPV1 agonist)
Cc1nccc(-c2cccc(N/N=C(\C#N)C(=O)c3ccccc3)c2)n1	none
COc1cc(NC(=O)c2ccc(-c3nc(COc4ccccc4)c(C)o3)cc2)cc(OC)c1	none (no result: TRPV1 potentiator, TRPV1 agonist)
CC1Cc2cc(S(=O)(=O)N(Cc3ccccc3)C(C)C)ccc2N1C(=O)C1CCC1 (stereo not given)	none (no result: TRPV1 potentiator, TRPV1 agonist)
COc1ccc(-c2cc(-c3cccs3)c(C#N)c(SCC(=O)NCc3ccccc3)n2)cc1	none
Cc1ccc(C)c(N=Nc2ccc(O)c3ncccc23)c1	D1 antag -71.2, TRPV1 potentiator inconclusive
COc1ccc(OC)c2sc(N(Cc3cccnc3)C(=O)c3ccc(C(C)=O)cc3)nc12	none (no result: D1 antag, TRPV1 potentiator, TRPV1 agonist)
CCS(=O)(=O)N1CCc2cc(C(=O)Nc3cc(OC)c(Cl)cc3OC)ccc21	none (no result: TRPV1 potentiator, TRPV1 agonist)
COc1cccc(N2CC(NC(=O)COc3ccccc3F)CC2=O)c1 (stereo not given)	none (no result: D1 antag, TRPV1 potentiator, TRPV1 agonist)
CCOC(=O)C(CC)n1nc(C)c2c(C)n(-c3ccc(C)cc3)nc2c1=O (stereo not given)	D1 antag -48 (no result: TRPV1 potentiator, TRPV1 agonist)
Cc1n[nH]c(C)c1CCCCOc1ccccc1	D1 antag -32.2
S=C(Nc1ccc2c(c1)OCO2)NC1CCN(Cc2ccccc2)CC1	D1 antag -38
Cc1c2c(n3c(nc4ccccc43)c1C#N)N(CCN1CCOCC1)CC2	D1 antag -38
COc1ccc(NC(=O)Cn2c(=O)n(Cc3ccccc3)c(=O)c3sc4ccccc4c32)cc1	D1 antag -30.3 (no result: TRPV1 potentiator, TRPV1 agonist)
COc1ccc(CC(=O)NC2CC(=O)N(c3cccc(F)c3)C2)cc1 (stereo not given)	none (no result: D1 antag, TRPV1 potentiator, TRPV1 agonist)
COC(=O)c1cc(NC(=O)c2cc3c(-c4ccccc4F)nn(C)c3s2)cc(C(=O)OC)c1	none (no result: TRPV1 potentiator, TRPV1 agonist)
CC(C)Cn1c(-c2ccc(Br)cc2)c[nH]c1=S	D1 ag 43
Cc1cccc(CNC(=O)c2cnc3c(-c4cccc(C)c4)c(C)nn3c2C)c1	D1 antag -33 (no result: TRPV1 potentiator, TRPV1 agonist)
CCOC(=O)Cc1csc(NC(=O)c2cc(C)c(C)s2)n1	D1 antag -34.7, TRPV1 agonist inconclusive
O=c1[nH]c2ccccc2n1CCCN1CCN(C(c2ccccc2)c2ccccc2)CC1	D1 antag -44
O=C(OCC(=O)c1ccc[nH]1)c1ccc(S(=O)(=O)N2CCCCCC2)cc1	none
CC(C)(C)n1nc2c(c1NC(=O)c1ccccc1)CS(=O)(=O)C2	D1 antag -41
CC(=O)c1cn(-c2ccc(Cl)cc2)c(=O)[nH]c1=O	D1 antag -32
Cc1ccc(C(=O)c2cn(Cc3ccccc3)c3nc(C)ccc3c2=O)cc1	none (no result: TRPV1 potentiator, TRPV1 agonist)
N#Cc1ccsc1NC(=O)CN1C(=O)NC2(CCCC2)C1=O	D1 antag -33
CCOc1ccc(NC(=S)NC(=O)Cc2ccccc2)cc1	TRPV1 agonist 87
CC(=O)c1c(C)[nH]c(C(=O)Nc2cccc(C#N)c2)c1C	none
COc1cc(SC)ccc1C(=O)Nc1ccc(S(=O)(=O)Nc2nccc(C)n2)cc1	none (no result: TRPV1 potentiator, TRPV1 agonist)
COc1ccc(CNC(=O)c2cc3cc(S(=O)(=O)N4CCCCC4)ccc3n2C)c(OC)c1	none (no result: TRPV1 potentiator, TRPV1 agonist)
O=S1(=O)c2ccccc2Nc2ccccc21	TRPV1 potentiator inconclusive
O=C(CN1CCN(S(=O)(=O)N2CCCCC2)CC1)Nc1ccc(Cl)c(Cl)c1	D1 antag -79.3, D1 ag 43.2
O=C(NNC(=O)c1cc(-c2ccncc2)nc2ccccc12)c1cccc(Cl)c1	D1 antag -40.7
CCCCNC(=S)N1CCN(c2ccc(C(C)=O)cc2)CC1	TRPV1 agonist inconclusive
CCOc1ccccc1C(=O)NCC(c1ccc(N(C)C)cc1)N1CCc2ccccc21 (stereo not given)	none (no result: TRPV1 potentiator, TRPV1 agonist)
CCOc1ccccc1N1CCN(C(=O)/C=C/c2cccc([N+](=O)[O-])c2)CC1	none
C[C@@H](C(=O)Nc1nc2ccc(F)cc2s1)N1C(=O)C2CC=CCC2C1=O (stereo not given in full)	D1 antag -45
Cc1ccc(OCCNC(=O)Cc2ccc(F)cc2)cc1	TRPV1 agonist 84 (no result: D1 antag)
